In PubChem BioAssay AID485317 (Broad Institute, 2010):
In all, about 290,000 compounds went through this assay and about 11,000 (3.8%) were called active.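 Rule for the calls: active = mean replicate inhibition above about 79%, with every replicate also reaching it (limit read from the data); inconclusive = only one of the two criteria met; inactive = mean below limit and not every replicate reaching it.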 Many of the other results were omitted from the sample, so actives are more common in it than they were.

molecular target: FAD-linked sulfhydryl oxidase ALR (Homo sapiens) (UniProt P55789); assay: ALR-catalysed DTT oxidation blockers – biochemical, H2O2 detection, HRP-luminol luminescence, single point, primary screen (AID 485317); details: purified ALR, active compounds read high, concentration not given here
Sequence (P55789 whole entry, looked up): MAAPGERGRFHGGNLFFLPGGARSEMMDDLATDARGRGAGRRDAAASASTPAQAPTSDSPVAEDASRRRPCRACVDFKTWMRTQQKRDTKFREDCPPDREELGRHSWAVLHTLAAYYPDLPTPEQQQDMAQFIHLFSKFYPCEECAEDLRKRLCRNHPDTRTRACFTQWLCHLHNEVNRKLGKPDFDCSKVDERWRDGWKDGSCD

inhibition, inactive:
O=C(COC(=O)Cc1ccc([N+](=O)[O-])cc1)NC1CCCCCC1 3.75%
Cc1cccc(C)c1-n1c(C)cc(/C=C2\C(=O)NN(c3ccccc3)C2=O)c1C 21.8%
CCOc1ccc(C(=O)NCC(=O)N2CCN(c3ccc(C(F)(F)F)cn3)CC2)cc1 1.77%
CC(C)n1c(COc2ccccc2)nc2ccccc21 14.1%
O=c1[nH]c(SCc2ccccc2)nnc1-c1ccccc1 -6.49%
COc1ccc2nc3n(c(=O)c2c1)-c1cc(C)ccc1C(=O)NC3Cc1ccc(O)cc1 (stereo unspecified) -1.57%
CCN(CC)C(=O)C(=O)Nc1cccc(Br)c1 3.75%
O=S(=O)(NCCS(=O)(=O)N1CCN(c2ccccc2)CC1)c1ccc(F)cc1 -11.7%
CC(C)(C)C(=O)c1cnc(Nc2ccccc2)s1 19.3%
O=C(OCC(=O)N1CCc2ccccc21)c1ccc([N+](=O)[O-])cc1 -3.86%
COc1ccc(Cl)cc1NS(=O)(=O)c1cccc(C(=O)NC2CCC(O)CC2)c1 (stereo unspecified) -6.32%
CCCc1cc(=O)[nH]c(SCC(=O)Nc2ccc(S(=O)(=O)N3CCCC3)cc2)n1 -1.58%
CCOc1ccc(NC(=O)CN(C)C(=O)Cn2c(=O)cnc3ccccc32)cc1OCC -5.33%
O=C(CSCC(=O)Nc1cccc([N+](=O)[O-])c1)Nc1ccccc1 -3.46%
CCOC(=O)c1c(-c2ccc(-c3ccccc3)cc2)csc1NC(=O)CCC(=O)O 60.9%
CN(CC(=O)Nc1ccccc1Cl)C(=O)c1ccccc1SCC(=O)N1CCCC1 -3.42%
CC(C)=C1SC(N2CCN(c3cccc(C)c3)CC2)=NC1=O 4.81%
COC(=O)NNC1=CC(=O)CC(C)(C)C1 5.45%
Cc1nn(Cc2ccccc2)c(C)c1C(=O)NCCCN1CCCC1=O -2.84%
COC(=O)[C@]1(C)CCC[C@@]2(C)C3CC[C@]4(OC(C)=O)C[C@@]3(CCC21)CC4=NO (stereo partly specified) -3.27%
Cc1ccc(S(=O)(=O)N(C)C)cc1NC(=O)COC(=O)/C=C/c1cccs1 -0.0664%
CCCN(CC1CC1)C(=O)COC(=O)c1ccc(C)cc1O 5.02%
CCOC(=O)C1CCN(C(=O)c2cccc(S(=O)(=O)N(CC)c3ccccc3)c2)CC1 -13.6%
CC(C)CN(C(=O)c1ccc2c(c1)OCO2)C1CCS(=O)(=O)C1 (stereo unspecified) 3.07%
COc1cccc(NC(=O)Cn2c3ccc(F)cc3c3nc4n(c(=O)c32)CCS4)c1 -3.06%
CCOC(=O)Cc1csc(NC(=O)CSc2nnc(-c3cccnc3)n2Cc2ccco2)n1 -5.11%
COc1ccc(-c2nc(CS(=O)(=O)CC(=O)NCc3cccc(Br)c3)c(C)o2)cc1 22.1%
CCCN(CC1CC1)C(=S)NC(=O)c1ccccc1Br -2.06%
Cc1cc(C)c2c(=O)[nH]c(SCC(=O)Nc3ccc(Br)cc3)nc2n1 -7.51%
CCOC(=O)COc1ccc([N+](=O)[O-])cc1 3.19%
CN(C(=O)c1cccc(NC(=O)Cc2ccc([N+](=O)[O-])cc2)c1)C1CCC1 -1.83%
Cc1ccc(Cc2nnc(SCC(=O)Nc3ccc(C)cc3C)[nH]c2=O)cc1 -13.1%
CCOC(=O)CSc1nc(C)cc2c1C(=O)OC2 -5.37%
CCN(C(=O)CSc1nc2ccccc2n1CC)C1CCS(=O)(=O)C1 (stereo unspecified) 9.23%
Cc1ccccc1C(=O)NCC(c1ccco1)N1CCc2ccccc21 (stereo unspecified) 27%
COc1ccc(CNC(=O)C2CCCC2)cc1 -0.518%
CC(=O)Nc1ccc(NC(=O)COC(=O)C2CCC(C(C)(C)C)CC2)cc1 (stereo unspecified) -2.92%
COc1ccc(S(=O)(=O)N2CCCCCC2)cc1C(=O)N(C)Cc1cccc(OC)c1OC -1.21%
CN(C)/C=C1\C=C(c2ccccc2)OC1=O -9.29%
CCOC(=O)CSc1nc(C)c(Oc2ccc(Cl)cc2Cl)c(=O)[nH]1 -20.9%
CC1CCc2sc(C(=O)NCC(c3ccco3)N3CCCCC3)cc2C1 (stereo unspecified) -3.3%
Cc1ccc(C(=O)OCC(=O)N2CC(C)CC(C)C2)cc1S(=O)(=O)N1CCCCC1 (stereo unspecified) -62.3%
COC(=O)c1ccc(C)c(NC(=O)Cn2c(C)csc2=O)c1 -1.89%
O=C(COc1ccccc1F)NNC(=O)c1cc(Br)ccc1Cl -9.96%
COc1cc(OC)cc(-c2c(-c3ccc(F)cc3)c3cc(-c4ccc5cc[nH]c5c4)ccc3n2C)c1 0.122%
Cc1nc2cc(NC(=O)Nc3cccc(F)c3)ccc2n1C -7.89%
O=C(CSc1nnc(-c2cccnc2)n1Cc1ccco1)c1ccc(Cl)cc1 54.6%
Cc1c(C)c(C)c(S(=O)(=O)NCCc2ccccn2)c(C)c1C 3.53%
CC(C)c1ccc(NC(=O)C2CCCN(S(=O)(=O)c3cccnc3)C2)cc1 (stereo unspecified) 1.01%
CCN(CC)c1ccc2cc(C(N)=O)/c(=N\NC(=O)c3ccncc3)oc2c1 8.16%
COC(=O)c1ccc(-c2c(-c3ccccc3)ncc3cc(OC)c(OC)cc23)cc1 1.43%
Cc1ccc(S(=O)(=O)c2ccc(Oc3ccccc3)cc2)cc1 -8.5%
CCOc1ccccc1NC(=O)Cc1cccs1 -14.8%
Cc1ccccc1-c1cc(C(=O)NCc2cccs2)n(CC2CC(c3cccnc3)=NO2)n1 (stereo unspecified) 8.05%
Cc1ccc(-n2c(-c3ccc(Cl)cc3)n[nH]c2=S)cc1 -1.26%
CC(OC(=O)CCC(=O)c1ccccc1)C(=O)Nc1ccc(F)cc1 (stereo unspecified) -4.58%
COc1cccc(NC(=O)NCc2ccc(F)cc2)c1 -2.14%
C/C(=N\NC(=O)c1cccnc1)c1ccc(-c2ccccc2)cc1 -25.7%
FC(F)(F)c1nnc2sc(-c3ccco3)nn12 -7.15%
CCn1c(NC(=O)c2ccccc2)c(-c2cccs2)c(=O)c2ccccc21 -3.02%
O=C1CN(C(=O)COc2c(Cl)cccc2Cl)c2ccccc2N1 -8.36%
CCCN1CCN(CCCNC(=O)CN2C(=O)COc3ccccc32)CC1 -3.58%
Cc1cc(C)cc(-c2nnc(SCC(=O)NC3CC3)o2)c1 -0.0792%
Cc1cccc(NS(=O)(=O)c2ccc(C)c(C(=O)NCC(c3ccccc3)N(C)C)c2)c1 (stereo unspecified) -16.5%
Cc1ccc(C(=O)CSc2nnc(Cn3nnc4ccccc43)n2C)cc1 39.7%
CC1(C)O[C@@H]2[C@H](O1)[C@@H](COS(=O)(=O)O)O[C@H]2n1cnc2c(=O)[nH]cnc21 -3.87%

inhibition, active:
CC(C)NC(=O)c1ccccc1S(=O)c1ccccc1C#N (stereo unspecified) 99.6%
O=C(/C=C/c1cccc([N+](=O)[O-])c1)NCCSCc1ccco1 98.5%
COc1ccc(NC(=O)CSc2nncc(=O)n2N)cc1OC 87%
CCCn1c(=S)[nH]c2ccc(C(F)(F)F)cc21 96.9%
Cc1ccccc1NC(=O)CSC1=NCCN1 99.1%
COc1ccc(C(=O)/C=C/c2ccc(-c3ccccc3)cc2)cc1CSCC(=O)O 99.2%
O=C(CSCc1ccc([N+](=O)[O-])cc1)Nc1cccc(C(=O)Nc2ccccc2C(=O)O)c1 99%
Cc1ccc(C)c(Cn2nnc3c(=O)[nH]c(C(=O)Nc4ccc(F)cc4)nc32)c1 95.6%
C=CCC(Nc1ccccc1)c1cccc(OC)c1OC (stereo unspecified) 98.9%
CC1CCCCC1NC(=O)/C(C#N)=C/C=C/c1ccccc1[N+](=O)[O-] (stereo unspecified) 97.6%
Cc1cc(Cl)ccc1NNC(=O)c1snnc1C 98.9%
Cc1cc(C)c(/C=C2\C(=O)Nc3ccccc32)[nH]1 98.9%
CC1CCCCC12NC(=O)N(CC(=O)Nc1ccc(S(=O)(=O)Nc3ncccn3)cc1)C2=O (stereo unspecified) 91.2%
Oc1cc2c(cc1O)CN(C(=S)NCCc1ccc(Cl)cc1)CCC2 97.9%
CCc1ccc(NC(=O)CSc2nc3ccccc3c(=O)n2CCN2CCOCC2)cc1 98.6%
